In the library only some 6.9% were active in any assay of this set; here they are far more common.
MCF10A rereplic: A quantitative high throughput screen for small molecules that induce DNA re-replication in MCF 10a normal breast cells | Potency, µM (doses to about 46.1 µM), inactives show top-dose activity, positive = re-replication, most hits filed as activators | MCF 10A DNA re-replication, Hoechst nuclear intensity, 48 h | actives 2.9% (n = 350,000) | AID 624296, 2012; also: potency is read from the fitted curve at half-maximal effect; % of control where 0% means no effect; nearly all actives have a fitted effect of over 50% in size
Giardia killer: Small Molecules that selectively kill Giardia lamblia: qHTS. Giardia lamblia trophozoite viability. activity change, % at 7.66 µM, hits read low. actives 0.15% (n = 340,000). AID 540267, 2011; in the data active = activity change below about -80%; inconclusive = between about -30% and that limit;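 also: parasites exposed to compound for two days anaerobically before the ATP read; % is scaled to controls: 0 for no effect and ±100 for the full control effect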
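Trophozoite viability was measured as ATP-dependent luminescence, read 15-30 min after reagent addition. Before that, parasites at 100 cells/well were exposed to compounds for 48 h, anaerobically, at 37 deg C.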
KB-V1 MDR tox: qHTS assay for MDR1-selective chemotherapeutics: Primary screen using the drug-selected MDR subline cells KB-V1 | KB-V1 MDR cells viability, CellTiter-Glo, 72 h | actives 3.4% (n = 400,000) | Potency, µM (highest dose often 46.1 µM), most hits filed as cytotoxic; also: potency is read from the fitted curve at half-maximal effect; % is scaled to controls: 0 for no effect and ±100 for the full control effect; nearly all actives have a fitted effect of over 60% in size
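Cytotoxicity toward P-gp-expressing KB-V1 cells was determined as loss of CellTiter-Glo luminescence after 72 h at 37 degrees C. Compounds were tested in quantitative HTS format across a concentration range, with curves fitted to normalized data.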
ASM inhibitor: Inhibitors of Secretory Acid Sphingomyelinase (S-ASM): qHTS; AID 504937, 2011; Potency, µM (highest dose often 57.5 µM), for inactives: at the highest dose activity change, negative = inhibition, usual class: inhibitors; actives 0.006% (n = 340,000); Sphingomyelin phosphodiesterase (Homo sapiens), P17405; placental ASM, HMU-PC fluorogenic substrate, 60 min; also: potency is read from the fitted curve at half-maximal effect
Target sequence (P17405 47-631 limits assumed): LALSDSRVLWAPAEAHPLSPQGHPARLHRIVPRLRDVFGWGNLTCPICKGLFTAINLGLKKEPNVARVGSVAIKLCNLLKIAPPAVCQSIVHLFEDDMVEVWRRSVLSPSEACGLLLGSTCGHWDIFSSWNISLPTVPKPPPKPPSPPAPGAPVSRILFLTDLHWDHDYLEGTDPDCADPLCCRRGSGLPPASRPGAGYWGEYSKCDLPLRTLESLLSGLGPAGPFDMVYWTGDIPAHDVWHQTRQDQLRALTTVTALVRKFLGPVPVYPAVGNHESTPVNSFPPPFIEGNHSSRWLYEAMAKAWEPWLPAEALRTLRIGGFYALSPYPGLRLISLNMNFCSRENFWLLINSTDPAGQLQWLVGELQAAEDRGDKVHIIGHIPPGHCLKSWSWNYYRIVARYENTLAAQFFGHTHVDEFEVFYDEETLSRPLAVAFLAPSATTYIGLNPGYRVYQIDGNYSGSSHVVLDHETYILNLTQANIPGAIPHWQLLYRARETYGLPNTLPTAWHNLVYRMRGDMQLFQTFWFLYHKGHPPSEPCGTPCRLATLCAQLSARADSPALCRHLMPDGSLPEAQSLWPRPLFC
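Steps: dispense placental human ASM, pin compound, wait 10 min at room temperature, add HMU-PC0 substrate at 9 uM final, incubate 60 min at 37 °C, add stop solution raising pH to 10, read fluorescence.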
SW480 rerep: A quantitative high throughput screen for small molecules that induce DNA re-replication in SW480 colon adenocarcinoma cells; SW480 DNA re-replication, Hoechst DNA content imaging, 48 h; Potency, µM (top dose mostly 46.1 µM), for the others: at the highest dose re-replication activation, most hits filed as activators; actives 1.8% (n = 340,000); also: potency is read from the fitted curve at half-maximal effect; % of control where 0% means no effect; nearly all actives have a fitted effect of over 55% in size
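SW480 cells exposed to compounds for 48 hr at 37 C, 5% CO2, then Hoechst-stained 40 min. Nuclear DNA content imaged by fluorescence scanning (405 nm excitation, 500-530 nm emission); re-replication scored as increased high-intensity nuclei.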
KB-3-1 tox: qHTS assay for MDR1-selective chemotherapeutics: Primary screen using the parental adenocarcinoma cell KB-3-1; KB-3-1 viability, CellTiter-Glo ATP luminescence, 72 h; actives 1.4% (n = 400,000); Potency, µM (series often up to 46.1 µM), hits mostly cytotoxic; also: potency is read from the fitted curve at half-maximal effect; % is scaled to controls: 0 for no effect and ±100 for the full control effect; nearly all actives have a fitted effect of over 60% in size
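Cells are dispensed, compounds pinned in, plates held at 37 °C for 72 h, then CellTiter-Glo is added and luminescence read after 10 minutes. Cell line: parental KB-3-1 in phenol-red-free DMEM, 10% FBS.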
* = called active by the depositor; i = inactive; ? = inconclusive; . = no result shown; [ ] = dose if it differs, or a comment. Unless noted, calls follow the shape of the dose curve; as a rule, active = well fitted curve in the direction sought with a large enough effect; inconclusive = small, poorly fitted or top-dose-only effect, or another doubt; inactive = no such curve, though single readings can be large; an effect the other way counts as inactive or inconclusive.

SMILES | MCF10A rereplic | Giardia killer | KB-V1 MDR tox | ASM inhibitor | SW480 rerep | KB-3-1 tox
Cc1cc(C)n(CC(O)Cn2c3ccc(Cl)cc3c3cc(Cl)ccc32)c(=O)n1 (configuration not stated) | 2% | -3 | 16µM* | -18% | 4% | i
O=c1oc2c(O)cccc2cc1-c1nc2ccccc2[nH]1 | ? | ? | i | i | 3.3µM* | 21µM*
CCC(Sc1nc2cc(OC)c(OC)cc2c(=O)n1Cc1ccc(OC)cc1)C(=O)NCCOC (configuration not stated) | 25% | -4 | i | -2% | -12%[1.84 µM] | i
O=C(c1ccc(Cn2c(=O)[nH]c3ccccc3c2=O)cc1)N1CCN(c2ccc(Cl)cc2)CC1 | 21% | -8 | 21µM* | -22% | 17% | ?
Cc1cccc(NC(=O)CSc2nnc([C@@H]3CCCN3C(=O)OC(C)(C)C)o2)c1C | 5% | -1 | ? | 4% | 1% | 21µM*
COc1cc(-c2noc(C)c2C#CCCN2C(=O)c3ccccc3C2=O)cc(OC)c1OC | . | . | i | . | . | i
CN(C)C=NC(=O)c1ccc(N2CCN(c3ncc(C(F)(F)F)cc3Cl)CC2)cc1 | 15µM* | -10 | i | 19% | -1% | i
COc1ccc(CN(C(=O)c2cc3ccccc3oc2=O)C2CCS(=O)(=O)C2)cc1OC (configuration not stated) | -6% | -8 | ? | 7% | -20% | i
O=C1c2c(-c3ccc(Br)cc3)noc2CCN1Cc1cn(Cc2ccccc2)nn1 | . | . | ? | . | . | i
O=C1C=C(c2ccc3ccccc3c2)C[C@@H](c2ccc(F)cc2)C1 | ? | 3 | i | 0% | ? | ?
CC(=O)c1ccc(-n2nnnc2SCC(=O)N2CCc3ccccc3C2)cc1 | -3% | 16 | 12µM* | -2% | ? | i
CCOC(=O)C(=O)c1csc(NC(=O)CCSc2ccc(C)cc2)n1 | 0.58µM* | -6 | i | 2% | 3% | i
CC(C)OC(=O)CSc1nnc(-c2cccnc2)n1Cc1ccccc1 | 0% | 25 | 21µM* | 3% | 0% | i
O=C(C1=C[C@H](c2ccc(C(F)(F)F)cc2)C[C@H](OCc2ccc(CO)cc2)O1)N1CCCCCCC1 | ? | -23 | ? | -6% | 0%[9.22 µM] | i
CCN1C(=O)c2cccc3c(S(=O)(=O)Nc4ccccc4OC)ccc1c23 | ? | -18 | 16µM* | . | 1% | ?
COc1cc(CSc2nnnn2-c2ccc(C)cc2)cc(OC)c1OC | -10% | -13 | 2.1µM* | -2% | 6% | 10µM*
COCCOC(=O)C1=C(C)OC(N)=C(C#N)C1c1cc2cccc(C)c2nc1Cl (configuration not stated) | 23µM* | -15 | i | -3% | 4% | i
COc1ccc(S(=O)(=O)NC(=O)C2(C)CCN2C(=O)C2CCCCC2)cc1OC (configuration not stated) | . | . | i | . | . | i
COc1ccc(C(=O)NNC(=S)NC(=O)c2ccc(OC)cc2)cc1 | ? | -6 | i | 2% | 0% | ?
COc1ccccc1N1CCN(C(c2cccs2)C(C)NS(=O)(=O)c2ccccc2)CC1 (configuration not stated) | -5% | -18 | i | -2% | -2% | ?
COc1ccc(OC)c(NC(=O)c2ccc(-c3nc(CSc4ccccc4)c(C)o3)cc2)c1 | . | . | i | . | . | i
Cc1ccc(C)c(S(=O)(=O)c2nnn3c2nc(NC2CCCCC2)c2sccc23)c1 | . | . | i | . | . | ?
Cc1ccc(N2C(=O)CC(c3ccccc3F)C3=C2COC3=O)cc1Cl (configuration not stated) | . | . | i | . | . | i
CCc1ccccc1NC(=O)c1ccc2c(c1)N(Cc1cc(C)ccc1C)C(=O)c1ccccc1S2(=O)=O | . | . | i | . | . | i
O=C(N/N=C/c1ccc(-c2ccc(Cl)c(C(=O)O)c2)o1)c1cc2c(ccc3ccccc32)o1 | 21µM* | -23 | i | 495% | ? | i
SMILES | MCF10A rereplic | Giardia killer | KB-V1 MDR tox | ASM inhibitor | SW480 rerep | KB-3-1 tox
O=C(OCn1ncc(Cl)c(Cl)c1=O)c1cccc(C(F)(F)F)c1 | 5.8µM* | -7 | ? | -9% | 5.8µM* | 4.6µM*
COc1ccc(/C=N/NC(=O)c2nc(-c3ccccc3)n(-c3ccccc3)n2)c(O)c1 | 7.3µM* | 26 | i | 17% | ? | ?
O=C(NCCc1ccccc1F)C1CC(=O)N(c2cccc(C(F)(F)F)c2)C1 (configuration not stated) | 5% | -15 | 13µM* | -2% | -1% | i
C(=N\NC1=Nc2cccc3cccc1c23)/c1cccnc1 | ? | -15 | 16µM* | -18% | 0% | i
N=c1c(-c2nc3ccccc3[nH]2)cc(C(=O)c2ccco2)nn1-c1ccccc1 | 2% | 47 | i | -22% | 7.3µM* | i
COc1cccc(C2c3cc4c(cc3OC(N3CCCC3)C2C)OCO4)c1O (configuration not stated) | ? | 2 | 8.2µM* | -2% | ? | 21µM*
COc1ccc(C(c2nnnn2C2CCCC2)N2CCc3ccccc3C2)cc1OC (configuration not stated) | 10% | -18 | ? | 1% | 3% | i
Cc1cccc(NC(=O)Nc2cnccn2)c1C | -45% | -3 | ? | 7% | -8% | ?
Cc1ccc(C(=O)CC2(O)C(=O)N(CCc3ccccc3)c3ccc(Cl)cc32)cc1 (configuration not stated) | . | . | i | . | . | i
CCOc1ccccc1N1CCN(Cc2cn[nH]c2-c2ccc(F)cc2)CC1 | ? | 8 | i | 2% | 0% | i
CC(=O)Nc1ccc2nc(-c3ccncc3)[nH]c2c1 | -3% | 5 | i | 14% | -11% | i
NC(=O)C1C(c2ccccc2)=C1c1ccccc1 | -1% | 6 | 21µM* | -3% | 3% | i
Nc1ccc2nn(-c3ccc(F)cc3)nc2c1 | 18µM* | -21 | i | i | ? | i
Cc1ccc(NC(=O)CN2CCCN(S(=O)(=O)c3ccc(Br)s3)CC2)cc1 | 24% | 4 | 4.6µM* | -9% | 4% | i
O=C(C[n+]1ccncc1)c1cccc([N+](=O)[O-])c1 | . | . | i | . | . | i
CCC(C)NC(=O)c1ccc(COc2ccccc2Cl)cc1 (configuration not stated) | 3% | -14 | 21µM* | -2% | 2% | i
COc1ccc(Cn2nnnc2CN2CCC(c3nc4ccccc4s3)CC2)cc1 | ? | -5 | ? | ? | 1% | i
